# Inconclusive results are not listed. A call without a number means that no potency is given here. Unmarked numbers belong to inactive results. Calls of active or inactive are those of the source. The call rests on the fitted dose curve; in most records, active means well fitted curve in the direction sought with a large enough effect; inconclusive means small, poorly fitted or top-dose-only effect, or another doubt; inactive means no such curve, though single readings can be large; an effect the other way counts as inactive or inconclusive.
# Tests used:
# [1] = biological target: Aldehyde dehydrogenase, mitochondrial (Homo sapiens) (UniProt P05091); test: qHTS for Inhibitors of the Aldehyde Dehydrogenase Family (ALDH2) Primary screen (AID 2061308); further: nearly all actives have a fitted effect of over 55% in size
# [2] = biological target: Retinaldehyde dehydrogenase 3 (Homo sapiens) (UniProt P47895); test: qHTS for Inhibitors of the Aldehyde Dehydrogenase Family (ALDH1A3) Primary screen (AID 2061315)
# [3] = BET inhibitor-based combinations targeting novel dependencies in MECOM-rearranged (r) AML: OCI-AML3 cell line (AID 2202232); conditions: Potency: OCI-AML3 viability; further: nearly all actives have a fitted effect of over 35% in size; further: potency means the concentration at half of the fitted maximal effect
# Method in brief: (§1)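 Readout: CellTiter-Glo luminescence. Exposure: 48 h, 11 concentrations, 500 cells/well. Metric: AUC and within-line Z-AUC after DMSO/empty-well normalization.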
# [4] = BET inhibitor-based combinations targeting novel dependencies in MECOM-rearranged (r) AML: HNT-34 cell line (AID 2202234); further: nearly all actives have a fitted effect of over 35% in size; further: potency means the concentration at half of the fitted maximal effect
# Method in brief: (§2)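 Seeding density was 500 cells/well, and drug exposure lasted 48 hr under standard culture conditions. Read-out used CellTiter-Glo reagent with a 15 min room-temperature incubation before luminescence measurement; AUC and Z-AUC summarize the normalized responses.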
# [5] = BET inhibitor-based combinations targeting novel dependencies in MECOM-rearranged (r) AML: UCSD-AML1 cell line (AID 2202235); further: nearly all actives have a fitted effect of over 40% in size; further: potency means the concentration at half of the fitted maximal effect
# Method in brief: as §2
# [6] = BET inhibitor-based combinations targeting novel dependencies in MECOM-rearranged (r) AML: AML-191 cell line (AID 2202236; further: nearly all actives have a fitted effect of over 35% in size; further: potency means the concentration at half of the fitted maximal effect)
# Method in brief: as §1
# [7] = BET inhibitor-based combinations targeting novel dependencies in MECOM-rearranged (r) AML: SET-2 cell line (AID 2202231); conditions: SET-2 AML cells viability, CellTiter-Glo luminescence, 48 h; viability: active compounds read low, concentration not given here; further: nearly all actives have a fitted effect of over 35% in size; further: potency means the concentration at half of the fitted maximal effect
# Method in brief: as §1
# [8] = BET inhibitor-based combinations targeting novel dependencies in MECOM-rearranged (r) AML: MV-4-11 cell line (AID 2202233); further: nearly all actives have a fitted effect of over 45% in size; further: potency means the concentration at half of the fitted maximal effect
# Method in brief: as §2
# [9] = BET inhibitor-based combinations targeting novel dependencies in MECOM-rearranged (r) AML: AML-194 cell line (AID 2202237; further: nearly all actives have a fitted effect of over 40% in size; further: potency means the concentration at half of the fitted maximal effect)
# Method in brief: as §1
# [10] = biological target: Aldehyde dehydrogenase 1A1 (Homo sapiens) (UniProt P00352); test: qHTS for Inhibitors of the Aldehyde Dehydrogenase Family (ALDH1A1) Confirmatory screens (AID 2061316); further: potency means the concentration at half of the fitted maximal effect; nearly all actives have a fitted effect of over 65% in size
smiles,measurement,setting,value
COc1ccc(C2(C#N)CCC(C(=O)O)CC2)cc1OC1CCCC1 (stereo unspecified),Potency,[1],inactive
same,Potency,[2],inactive
same,Potency,[3],inactive
same,Potency,[4],inactive
same,Potency,[5],inactive
same,Potency,[6],inactive
C=C1C(=O)OC2CC(COC(=O)C(C)C)=C(C(C)CCCOC(C)=O)[C@@H](OC(C)=O)C12 (stereo partly specified),Potency,[1],inactive
same,Potency,[2],inactive
COC(=O)C1=C[C@@H](O)[C@@H](O)[C@H](O[C@@H]2O[C@H](COC(=O)/C=C/c3ccccc3)[C@@H](O)[C@H](O)[C@H]2O)C1,Potency,[1],inactive
same,Potency,[2],inactive
CC1(C)CCCC2(C)C3=C(C(=O)OC3O)C(O)CC12 (stereo unspecified),Potency,[1],inactive
same,Potency,[2],inactive
CS(=O)(=O)c1ccc(C2=C(c3ccccc3)C(=O)OC2)cc1,Potency,[1],inactive
same,Potency,[2],inactive
same,viability,[7],95.1%
same,Potency,[3],inactive
same,Potency,[8],inactive
same,Potency,[4],inactive
same,Potency,[5],inactive
same,Potency,[6],inactive
Cc1cc2c(cc1C1(c3ccc(C(=O)O)cn3)CC1)C(C)(C)CCC2(C)C,Potency,[1],inactive
same,Potency,[2],inactive
same,viability,[7],114%
same,Potency,[8],0.0209 µM (active)
same,Potency,[4],inactive
same,Potency,[5],inactive
same,Potency,[6],inactive
same,Potency,[9],inactive
O=C(NCCCNC(=O)c1ccc[nH]c1=O)c1cc(-c2ccccc2)on1,Potency,[1],inactive
same,Potency,[2],inactive
same,Potency,[7],13.2 µM (active)
same,Potency,[8],8.33 µM (active)
same,Potency,[9],14.8 µM (active)
CC(C)(O)CNc1nc(Nc2ccnc(C(F)(F)F)c2)nc(-c2cccc(C(F)(F)F)n2)n1,Potency,[1],inactive
same,Potency,[2],inactive
same,Potency,[8],20.9 µM (active)
same,Potency,[5],inactive
CC(C)(O)CC(=O)NCCn1ccc2ncnc(Nc3ccc(Oc4cccc(C(F)(F)F)c4)c(Cl)c3)c21,Potency,[1],inactive
same,Potency,[2],inactive
same,Potency,[3],16.6 µM (active)
same,Potency,[8],13.2 µM (active)
same,Potency,[4],14.8 µM (active)
same,Potency,[5],14.8 µM (active)
same,Potency,[6],16.6 µM (active)
COc1ccc2cc(-c3nc(-c4ccc(S(C)=O)cc4)[nH]c3-c3ccncc3)ccc2c1 (stereo unspecified),Potency,[1],inactive
same,Potency,[2],inactive
same,Potency,[5],inactive
CNC(=O)c1nn(C)c2c1C(C)(C)Cc1cnc(Nc3ccc(N4CCN(C)CC4)cc3)nc1-2,Potency,[1],inactive
same,Potency,[2],inactive
same,Potency,[7],0.833 µM (active)
same,Potency,[3],5.25 µM (active)
same,Potency,[8],0.132 µM (active)
same,Potency,[5],0.934 µM (active)
same,Potency,[6],1.18 µM (active)
same,Potency,[9],1.32 µM (active)
COc1cc2nccc(Oc3ccc(NC(=O)C4(C(=O)Nc5ccc(F)cc5)CC4)cc3)c2cc1OC,Potency,[1],inactive
same,Potency,[2],inactive
same,Potency,[8],0.0166 µM (active)
same,Potency,[4],2.95 µM (active)
CNC(=O)c1cc(Oc2ccc(NC(=O)Nc3ccc(Cl)c(C(F)(F)F)c3)c(F)c2)ccn1,Potency,[1],inactive
same,Potency,[2],inactive
same,Potency,[3],2.63 µM (active)
same,Potency,[4],10.5 µM (active)
same,Potency,[6],9.34 µM (active)
OCCCNc1cc(-c2ccnc(Nc3cccc(Cl)c3)n2)ccn1,Potency,[1],inactive
same,Potency,[2],inactive
same,Potency,[7],0.132 µM (active)
same,Potency,[3],0.118 µM (active)
same,Potency,[8],0.132 µM (active)
same,Potency,[4],0.132 µM (active)
same,Potency,[5],0.0833 µM (active)
same,Potency,[6],0.0934 µM (active)
same,Potency,[9],0.332 µM (active)
COc1ccc(S(=O)(=O)N2CCC[C@H]2C(=O)Nc2cc(C)cc(C)c2)cc1,Potency,[1],inactive
same,Potency,[2],inactive
Clc1ccc(Nc2nnc(Cc3ccncc3)c3ccccc23)cc1,Potency,[1],inactive
same,Potency,[2],inactive
same,viability,[7],91.3%
same,Potency,[4],inactive
same,Potency,[6],inactive
same,Potency,[9],inactive
CC1(C)CN(C(=O)c2ccc(-c3cccc4nc(NC(=O)C5CC5)nn34)cc2)C1,Potency,[1],inactive
same,Potency,[2],inactive
same,Potency,[3],inactive
same,Potency,[4],18.6 µM (active)
same,Potency,[9],inactive
Cc1cncc2cccc(S(=O)(=O)N3CCCN(C(=O)CN)C[C@@H]3C)c12,Potency,[1],inactive
same,Potency,[2],inactive
same,viability,[7],91.2%
same,Potency,[5],4.17 µM (active)
CC(=O)OCC(=O)[C@@]1(O)CC[C@H]2[C@@H]3CCC4=CC(=O)C=C[C@]4(C)[C@H]3[C@@H](O)C[C@@]21C,Potency,[1],inactive
same,Potency,[2],inactive
same,viability,[7],114%
same,Potency,[8],inactive
same,Potency,[5],inactive
same,Potency,[6],0.833 µM (active)
same,Potency,[9],0.372 µM (active)
CNC(=O)c1ccc(C)c(-n2c(C)cc(OCc3ccc(F)cc3F)c(Br)c2=O)c1,Potency,[1],inactive
same,Potency,[2],inactive
same,Potency,[3],inactive
same,Potency,[5],inactive
same,Potency,[9],inactive
C[C@H](O)[C@H](O)[C@H]1CNc2nc(N)[nH]c(=O)c2N1,Potency,[1],inactive
same,Potency,[2],inactive
same,Potency,[10],12.7 µM (active)
CCCCOC(=O)NS(=O)(=O)c1sc(CC(C)C)cc1-c1ccc(Cn2ccnc2)cc1,Potency,[1],inactive
same,Potency,[2],inactive
same,viability,[7],80.2%
same,Potency,[3],inactive
same,Potency,[5],inactive
same,Potency,[9],inactive
COc1cc(CNC(=O)CCCC/C=C/C(C)C)ccc1O,Potency,[1],inactive
same,Potency,[2],inactive
same,Potency,[3],inactive
same,Potency,[4],6.61 µM (active)
same,Potency,[9],10.5 µM (active)
CCN1CCC(n2cc(CNc3cc(Cl)c4ncc(C#N)c(Nc5ccc(F)c(Cl)c5)c4c3)nn2)CC1,Potency,[1],inactive
same,Potency,[2],inactive
same,Potency,[3],16.6 µM (active)
same,Potency,[8],20.9 µM (active)
same,Potency,[5],inactive
